Source: paper PMC7862700, “An all-to-all approach to the identification of sequence-specific readers for epigenetic DNA modifications on cytosine”

How the values were obtained:
Experiment in all cases: DAPPL (digital affinity profiling via proximity ligation, sequencing); 10 mM Tris-HCl pH 7.5, 50 mM NaCl, 1 mM DTT, 4% glycerol, room temperature, 30 min; GST-TFs on glutathione beads, 16-mer random dsDNA library, 0.1% formaldehyde crosslink after washing; high values mean tight binding
FLI1 = biological target: T1, FLI1 (Homo sapiens, UniProt Q01543 1-452); details: protein: recombinant; tags: N-terminal GST; dsDNA, one strand shown
T1 sequence: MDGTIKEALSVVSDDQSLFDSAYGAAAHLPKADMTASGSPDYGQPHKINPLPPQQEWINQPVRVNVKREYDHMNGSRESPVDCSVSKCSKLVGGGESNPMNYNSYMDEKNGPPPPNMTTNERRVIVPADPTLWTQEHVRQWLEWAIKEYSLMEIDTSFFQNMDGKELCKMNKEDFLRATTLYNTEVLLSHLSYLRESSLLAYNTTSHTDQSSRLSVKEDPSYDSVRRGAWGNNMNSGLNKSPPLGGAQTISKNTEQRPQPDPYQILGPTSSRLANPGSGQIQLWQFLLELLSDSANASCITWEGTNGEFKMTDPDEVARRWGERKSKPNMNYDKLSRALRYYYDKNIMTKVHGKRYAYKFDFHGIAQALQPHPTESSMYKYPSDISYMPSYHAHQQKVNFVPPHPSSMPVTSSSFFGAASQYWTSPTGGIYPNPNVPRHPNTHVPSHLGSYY
Outline: (§1)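 GST fusions of human transcription factors were expressed in yeast and captured with glutathione beads. Once given DNA barcodes and pooled alongside a tag-only sample, they were incubated for 30 min at room temperature with 200 nmole of a random double-stranded 16-mer DNA library in Tris/NaCl/DTT/glycerol buffer, then washed, crosslinked (0.1% formaldehyde), proximity-ligated, PCR-amplified and sequenced on an Illumina NextSeq500. The binding signal of each hexamer is its read frequency for a factor divided by its frequency for the tag-only sample.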

ELK1 = biological target: T2, ELK1 (Homo sapiens, UniProt P19419 1-428); details: protein: recombinant; tags: N-terminal GST; dsDNA, one strand shown
T2 sequence: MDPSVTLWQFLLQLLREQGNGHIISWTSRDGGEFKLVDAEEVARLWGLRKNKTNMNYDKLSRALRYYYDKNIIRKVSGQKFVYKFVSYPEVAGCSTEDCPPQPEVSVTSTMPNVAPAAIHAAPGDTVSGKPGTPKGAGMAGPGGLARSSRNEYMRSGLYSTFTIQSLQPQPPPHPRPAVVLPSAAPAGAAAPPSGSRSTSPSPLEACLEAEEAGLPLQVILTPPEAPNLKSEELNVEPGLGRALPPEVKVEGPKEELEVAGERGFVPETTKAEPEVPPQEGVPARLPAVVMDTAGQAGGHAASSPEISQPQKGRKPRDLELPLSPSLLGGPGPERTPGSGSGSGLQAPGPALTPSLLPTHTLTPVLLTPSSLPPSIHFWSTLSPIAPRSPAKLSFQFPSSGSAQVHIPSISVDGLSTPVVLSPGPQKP
Outline: as §1

GABPA = biological target: T3, GABPA (Homo sapiens, UniProt Q06546 1-454); details: protein: recombinant; tags: N-terminal GST; dsDNA, one strand shown
T3 sequence: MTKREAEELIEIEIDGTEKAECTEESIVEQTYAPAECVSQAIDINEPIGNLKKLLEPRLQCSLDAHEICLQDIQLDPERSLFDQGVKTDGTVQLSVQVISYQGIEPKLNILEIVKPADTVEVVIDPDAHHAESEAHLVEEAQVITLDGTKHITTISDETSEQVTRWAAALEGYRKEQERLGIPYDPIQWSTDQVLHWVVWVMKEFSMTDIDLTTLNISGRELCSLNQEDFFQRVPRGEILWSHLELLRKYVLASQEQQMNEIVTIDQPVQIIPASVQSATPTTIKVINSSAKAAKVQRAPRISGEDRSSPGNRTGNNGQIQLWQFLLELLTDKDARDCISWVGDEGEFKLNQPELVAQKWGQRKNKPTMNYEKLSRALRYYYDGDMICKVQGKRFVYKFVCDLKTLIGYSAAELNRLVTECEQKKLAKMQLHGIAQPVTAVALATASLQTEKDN
Outline: as §1

ERG = biological target: T4, ERG (Homo sapiens, UniProt P11308 1-479); details: protein: recombinant; tags: N-terminal GST; dsDNA, one strand shown
T4 sequence: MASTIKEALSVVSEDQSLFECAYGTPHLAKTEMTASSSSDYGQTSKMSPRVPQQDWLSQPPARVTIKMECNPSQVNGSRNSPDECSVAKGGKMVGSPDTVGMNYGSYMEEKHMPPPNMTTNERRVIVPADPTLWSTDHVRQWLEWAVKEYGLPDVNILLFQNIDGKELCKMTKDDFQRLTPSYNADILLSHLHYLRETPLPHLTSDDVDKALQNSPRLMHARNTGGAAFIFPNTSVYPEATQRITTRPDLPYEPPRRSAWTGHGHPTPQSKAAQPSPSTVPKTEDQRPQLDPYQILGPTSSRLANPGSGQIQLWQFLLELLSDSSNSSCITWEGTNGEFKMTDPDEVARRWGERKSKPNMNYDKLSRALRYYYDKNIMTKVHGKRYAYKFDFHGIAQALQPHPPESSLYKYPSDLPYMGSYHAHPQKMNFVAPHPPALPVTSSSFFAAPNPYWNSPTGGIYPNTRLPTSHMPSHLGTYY
Outline: as §1

ELF1 = ELF1 (Homo sapiens, UniProt P32519 1-619); details: protein: recombinant; tags: N-terminal GST; dsDNA, one strand shown
Outline: as §1

EHF = biological target: T5, EHF (Homo sapiens, UniProt Q9NZC4 1-300); details: protein: recombinant; tags: N-terminal GST; dsDNA, one strand shown
T5 sequence: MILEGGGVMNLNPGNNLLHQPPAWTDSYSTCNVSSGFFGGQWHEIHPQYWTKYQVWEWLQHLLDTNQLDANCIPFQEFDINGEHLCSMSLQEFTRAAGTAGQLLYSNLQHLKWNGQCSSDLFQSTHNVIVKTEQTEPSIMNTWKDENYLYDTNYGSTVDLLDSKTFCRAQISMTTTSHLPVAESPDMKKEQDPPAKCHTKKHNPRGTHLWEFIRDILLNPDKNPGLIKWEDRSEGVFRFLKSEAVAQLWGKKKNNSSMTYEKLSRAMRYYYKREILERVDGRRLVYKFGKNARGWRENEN
Outline: as §1

SPI1 = SPI1 (Homo sapiens, UniProt P17947 1-270); details: protein: recombinant; tags: N-terminal GST; dsDNA, one strand shown
Outline: as §1

SPIB = SPIB (Homo sapiens, UniProt Q01892 1-262); details: protein: recombinant; tags: N-terminal GST; dsDNA, one strand shown
Outline: as §1

ELK3 = biological target: T6, ELK3 (Homo sapiens, UniProt P41970 1-407); details: protein: recombinant; tags: N-terminal GST; dsDNA, one strand shown
T6 sequence: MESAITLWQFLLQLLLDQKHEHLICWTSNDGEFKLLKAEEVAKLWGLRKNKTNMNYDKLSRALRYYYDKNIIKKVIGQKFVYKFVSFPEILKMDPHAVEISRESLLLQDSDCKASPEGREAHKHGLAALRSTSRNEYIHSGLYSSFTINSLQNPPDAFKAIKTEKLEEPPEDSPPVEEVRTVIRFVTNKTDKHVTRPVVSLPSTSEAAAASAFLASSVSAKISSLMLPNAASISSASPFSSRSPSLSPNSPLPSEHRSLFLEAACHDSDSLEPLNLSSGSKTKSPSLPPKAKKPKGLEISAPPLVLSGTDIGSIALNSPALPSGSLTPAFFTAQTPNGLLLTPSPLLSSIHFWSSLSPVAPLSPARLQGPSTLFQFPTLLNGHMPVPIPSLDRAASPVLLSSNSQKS
Outline: as §1

FEV = biological target: T7, FEV (Homo sapiens, UniProt Q99581 1-238); details: protein: recombinant; tags: N-terminal GST; dsDNA, one strand shown
T7 sequence: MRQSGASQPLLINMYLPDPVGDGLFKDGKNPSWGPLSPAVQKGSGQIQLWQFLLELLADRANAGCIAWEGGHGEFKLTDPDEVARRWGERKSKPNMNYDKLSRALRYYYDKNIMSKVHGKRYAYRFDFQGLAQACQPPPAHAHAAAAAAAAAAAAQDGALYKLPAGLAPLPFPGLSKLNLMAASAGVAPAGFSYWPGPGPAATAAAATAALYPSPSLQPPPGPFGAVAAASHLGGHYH
Outline: as §1

ETV5 = ETV5 (Homo sapiens, UniProt P41161 1-510); details: protein: recombinant; tags: N-terminal GST; dsDNA, one strand shown
Outline: as §1

HSF1 = HSF1 (Homo sapiens, UniProt Q00613 1-529); details: protein: recombinant; tags: N-terminal GST; chain copies: 3; dsDNA, one strand shown
Outline: as §1

SPIC = biological target: T8, SPIC (Homo sapiens, UniProt Q8N5J4 1-248); details: protein: recombinant; tags: N-terminal GST; dsDNA, one strand shown
T8 sequence: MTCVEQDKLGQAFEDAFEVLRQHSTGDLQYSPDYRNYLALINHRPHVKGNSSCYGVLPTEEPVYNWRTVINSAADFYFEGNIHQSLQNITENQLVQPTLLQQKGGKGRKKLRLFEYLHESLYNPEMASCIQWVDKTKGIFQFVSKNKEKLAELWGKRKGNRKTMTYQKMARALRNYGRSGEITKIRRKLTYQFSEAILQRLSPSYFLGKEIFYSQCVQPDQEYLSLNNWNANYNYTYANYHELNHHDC
Outline: as §1

ELF4 = ELF4 (Homo sapiens, UniProt Q99607 1-663); details: protein: recombinant; tags: N-terminal GST; dsDNA, one strand shown
Outline: as §1

ELK4 = biological target: T9, ELK4 (Homo sapiens, UniProt P28324-2 1-405); details: protein: recombinant; tags: N-terminal GST; dsDNA, one strand shown
T9 sequence: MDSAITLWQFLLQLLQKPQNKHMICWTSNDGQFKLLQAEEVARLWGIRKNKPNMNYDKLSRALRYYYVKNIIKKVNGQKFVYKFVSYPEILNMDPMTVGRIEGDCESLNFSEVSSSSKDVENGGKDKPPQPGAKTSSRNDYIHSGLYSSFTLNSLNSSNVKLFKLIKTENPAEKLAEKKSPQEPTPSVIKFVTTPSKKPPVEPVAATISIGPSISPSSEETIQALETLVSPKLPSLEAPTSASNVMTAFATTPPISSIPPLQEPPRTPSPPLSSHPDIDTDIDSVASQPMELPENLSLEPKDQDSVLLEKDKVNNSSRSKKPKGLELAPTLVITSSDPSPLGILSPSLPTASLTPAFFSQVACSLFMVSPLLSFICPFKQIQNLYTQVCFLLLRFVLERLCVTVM
Outline: as §1

ETV2 = biological target: T10, ETV2 (Homo sapiens, UniProt O00321 1-342); details: protein: recombinant; tags: N-terminal GST; dsDNA, one strand shown
T10 sequence: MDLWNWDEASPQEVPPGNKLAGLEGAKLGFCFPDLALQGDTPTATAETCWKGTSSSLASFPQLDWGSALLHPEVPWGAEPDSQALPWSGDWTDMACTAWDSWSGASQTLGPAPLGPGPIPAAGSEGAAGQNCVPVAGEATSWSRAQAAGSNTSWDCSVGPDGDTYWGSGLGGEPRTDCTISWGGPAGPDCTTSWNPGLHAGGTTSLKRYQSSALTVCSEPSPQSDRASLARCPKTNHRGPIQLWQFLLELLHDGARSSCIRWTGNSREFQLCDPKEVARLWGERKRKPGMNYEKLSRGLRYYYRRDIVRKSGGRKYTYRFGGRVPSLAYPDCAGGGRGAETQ
Outline: as §1

ELF3 = biological target: T11, ELF3 (Homo sapiens, UniProt P78545 1-371); details: protein: recombinant; tags: N-terminal GST; dsDNA, one strand shown
T11 sequence: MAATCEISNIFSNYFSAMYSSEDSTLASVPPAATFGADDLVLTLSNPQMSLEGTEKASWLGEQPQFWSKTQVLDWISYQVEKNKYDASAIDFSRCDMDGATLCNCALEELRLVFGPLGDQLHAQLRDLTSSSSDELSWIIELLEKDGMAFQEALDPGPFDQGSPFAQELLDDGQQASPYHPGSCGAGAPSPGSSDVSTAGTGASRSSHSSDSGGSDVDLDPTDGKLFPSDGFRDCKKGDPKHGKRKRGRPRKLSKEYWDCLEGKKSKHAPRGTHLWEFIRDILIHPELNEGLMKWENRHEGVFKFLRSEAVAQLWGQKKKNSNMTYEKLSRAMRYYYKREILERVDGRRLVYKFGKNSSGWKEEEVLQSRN
Outline: as §1

CRX = CRX (Homo sapiens, UniProt O43186 1-299); details: protein: recombinant; tags: N-terminal GST; dsDNA, one strand shown
Outline: as §1

ETV1 = ETV1 (Homo sapiens, UniProt P50549 1-477); details: protein: recombinant; tags: N-terminal GST; dsDNA, one strand shown
Outline: as §1

Sequence of ETV5 (P41161 whole entry): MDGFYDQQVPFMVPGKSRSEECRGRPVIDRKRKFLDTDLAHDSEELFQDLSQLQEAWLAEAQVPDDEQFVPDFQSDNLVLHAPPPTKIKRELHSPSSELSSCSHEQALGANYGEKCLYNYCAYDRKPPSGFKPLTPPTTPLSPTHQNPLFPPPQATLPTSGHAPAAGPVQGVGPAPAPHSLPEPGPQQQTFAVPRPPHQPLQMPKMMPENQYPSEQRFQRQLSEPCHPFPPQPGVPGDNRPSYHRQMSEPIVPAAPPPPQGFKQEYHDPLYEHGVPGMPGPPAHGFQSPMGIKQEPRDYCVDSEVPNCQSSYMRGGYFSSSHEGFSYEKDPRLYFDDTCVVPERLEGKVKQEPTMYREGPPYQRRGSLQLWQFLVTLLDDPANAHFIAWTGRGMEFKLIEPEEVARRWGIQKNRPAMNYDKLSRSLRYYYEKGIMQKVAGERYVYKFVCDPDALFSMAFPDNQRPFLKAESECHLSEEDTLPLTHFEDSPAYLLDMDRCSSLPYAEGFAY
Sequence of ELF1 (P32519 whole entry): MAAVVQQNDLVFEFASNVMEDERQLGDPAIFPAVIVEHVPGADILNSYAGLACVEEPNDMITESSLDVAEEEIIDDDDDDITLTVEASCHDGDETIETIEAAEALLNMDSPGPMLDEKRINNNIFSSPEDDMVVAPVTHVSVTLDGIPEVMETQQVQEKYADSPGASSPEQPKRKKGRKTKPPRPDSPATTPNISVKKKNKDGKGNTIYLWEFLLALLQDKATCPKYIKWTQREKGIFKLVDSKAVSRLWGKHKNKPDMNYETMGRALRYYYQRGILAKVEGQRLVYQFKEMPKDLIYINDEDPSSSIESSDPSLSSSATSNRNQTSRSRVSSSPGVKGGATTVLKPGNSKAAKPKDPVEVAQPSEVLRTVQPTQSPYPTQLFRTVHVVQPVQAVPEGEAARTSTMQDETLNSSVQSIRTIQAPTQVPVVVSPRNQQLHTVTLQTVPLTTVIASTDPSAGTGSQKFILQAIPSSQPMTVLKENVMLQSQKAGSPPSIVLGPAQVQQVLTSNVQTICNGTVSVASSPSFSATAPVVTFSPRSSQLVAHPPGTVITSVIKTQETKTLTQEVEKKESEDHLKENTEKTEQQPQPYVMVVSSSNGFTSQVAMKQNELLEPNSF
Sequence of ELF4 (Q99607 whole entry): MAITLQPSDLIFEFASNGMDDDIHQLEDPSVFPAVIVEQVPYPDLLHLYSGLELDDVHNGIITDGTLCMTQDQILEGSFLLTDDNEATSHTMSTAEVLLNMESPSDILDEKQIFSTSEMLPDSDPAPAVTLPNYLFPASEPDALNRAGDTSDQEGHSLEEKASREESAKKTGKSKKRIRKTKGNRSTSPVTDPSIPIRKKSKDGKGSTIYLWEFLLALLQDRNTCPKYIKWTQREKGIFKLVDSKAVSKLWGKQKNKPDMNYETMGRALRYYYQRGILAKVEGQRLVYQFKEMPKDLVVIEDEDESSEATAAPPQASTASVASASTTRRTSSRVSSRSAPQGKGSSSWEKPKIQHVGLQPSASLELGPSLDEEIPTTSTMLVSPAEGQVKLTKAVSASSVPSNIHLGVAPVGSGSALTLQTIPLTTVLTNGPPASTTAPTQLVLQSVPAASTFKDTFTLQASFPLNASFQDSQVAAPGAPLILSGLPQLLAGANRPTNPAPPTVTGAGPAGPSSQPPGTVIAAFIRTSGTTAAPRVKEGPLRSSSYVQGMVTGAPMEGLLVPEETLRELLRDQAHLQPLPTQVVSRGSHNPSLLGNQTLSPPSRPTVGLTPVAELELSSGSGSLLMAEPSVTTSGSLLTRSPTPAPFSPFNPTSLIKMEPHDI
Sequence of ETV1 (P50549 whole entry): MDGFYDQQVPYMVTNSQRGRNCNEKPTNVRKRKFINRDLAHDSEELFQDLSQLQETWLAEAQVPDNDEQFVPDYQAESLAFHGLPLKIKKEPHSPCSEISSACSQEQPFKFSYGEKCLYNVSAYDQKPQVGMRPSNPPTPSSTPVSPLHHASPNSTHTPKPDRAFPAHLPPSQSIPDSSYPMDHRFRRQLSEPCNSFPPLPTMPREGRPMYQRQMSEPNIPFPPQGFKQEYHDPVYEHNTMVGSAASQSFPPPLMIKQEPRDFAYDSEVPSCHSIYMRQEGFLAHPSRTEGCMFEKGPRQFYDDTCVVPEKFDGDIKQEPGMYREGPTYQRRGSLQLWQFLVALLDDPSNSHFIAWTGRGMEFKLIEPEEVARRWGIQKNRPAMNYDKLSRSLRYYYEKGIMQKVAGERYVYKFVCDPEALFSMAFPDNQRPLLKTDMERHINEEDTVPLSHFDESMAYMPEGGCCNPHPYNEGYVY
Sequence of SPIB (Q01892 whole entry): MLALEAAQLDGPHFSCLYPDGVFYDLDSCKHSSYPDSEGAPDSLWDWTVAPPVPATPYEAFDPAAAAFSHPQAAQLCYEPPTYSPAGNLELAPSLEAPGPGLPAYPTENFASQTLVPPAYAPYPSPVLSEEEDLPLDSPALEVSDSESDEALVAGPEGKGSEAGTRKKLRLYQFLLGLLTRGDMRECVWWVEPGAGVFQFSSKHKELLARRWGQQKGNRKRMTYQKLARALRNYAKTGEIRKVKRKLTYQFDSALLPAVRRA
Sequence of CRX (O43186 whole entry): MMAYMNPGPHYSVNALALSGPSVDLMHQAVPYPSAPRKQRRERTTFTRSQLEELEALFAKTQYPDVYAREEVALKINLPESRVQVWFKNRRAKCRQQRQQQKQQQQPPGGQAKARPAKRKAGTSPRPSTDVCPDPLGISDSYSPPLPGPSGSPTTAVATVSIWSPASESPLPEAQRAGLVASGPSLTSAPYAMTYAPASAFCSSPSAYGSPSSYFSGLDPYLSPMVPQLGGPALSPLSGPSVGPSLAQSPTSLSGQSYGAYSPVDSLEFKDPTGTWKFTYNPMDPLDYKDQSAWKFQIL
Sequence of HSF1 (Q00613 whole entry): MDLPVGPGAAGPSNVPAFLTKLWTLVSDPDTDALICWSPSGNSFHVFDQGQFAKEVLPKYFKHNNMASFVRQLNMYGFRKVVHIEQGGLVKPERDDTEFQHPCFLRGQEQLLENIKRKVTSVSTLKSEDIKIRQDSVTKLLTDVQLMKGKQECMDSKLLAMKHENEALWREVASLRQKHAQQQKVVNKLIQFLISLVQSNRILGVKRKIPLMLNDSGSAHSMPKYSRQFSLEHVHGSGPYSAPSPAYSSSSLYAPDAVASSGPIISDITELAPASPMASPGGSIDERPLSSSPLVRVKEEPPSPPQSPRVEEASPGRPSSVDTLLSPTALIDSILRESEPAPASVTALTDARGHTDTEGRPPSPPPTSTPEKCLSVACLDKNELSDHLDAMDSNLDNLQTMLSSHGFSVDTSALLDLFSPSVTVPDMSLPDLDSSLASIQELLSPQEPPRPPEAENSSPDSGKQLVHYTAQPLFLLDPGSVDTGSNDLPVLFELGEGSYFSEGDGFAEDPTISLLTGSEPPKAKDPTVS

With TTGATC the binding signal (FLI1) was 1.21 fold enrichment (6-mer frequency, TF over GST control), the binding signal (ELK1) was 1.22 fold enrichment (6-mer frequency, TF over GST control) and the binding signal (GABPA) was 1.21 fold enrichment (6-mer frequency, TF over GST control). For the same sequence, the binding signal (ERG) was 1.19 fold enrichment (6-mer frequency, TF over GST control), the binding signal (ELF1) was 1.21 fold enrichment (6-mer frequency, TF over GST control) and the binding signal (EHF) was 1.12 fold enrichment (6-mer frequency, TF over GST control). For the same sequence, the binding signal (SPI1) was 1.23 fold enrichment (6-mer frequency, TF over GST control), the binding signal (SPIB) was 1.3 fold enrichment (6-mer frequency, TF over GST control) and the binding signal (ELK3) was 1.26 fold enrichment (6-mer frequency, TF over GST control). For the same sequence, the binding signal (FEV) was 1.17 fold enrichment (6-mer frequency, TF over GST control), the binding signal (ETV5) was 1.26 fold enrichment (6-mer frequency, TF over GST control) and the binding signal (HSF1) was 1.48 fold enrichment (6-mer frequency, TF over GST control). For the same sequence, the binding signal (SPIC) was 1.25 fold enrichment (6-mer frequency, TF over GST control), the binding signal (ELF4) was 1.14 fold enrichment (6-mer frequency, TF over GST control) and the binding signal (ELK4) was 1.14 fold enrichment (6-mer frequency, TF over GST control). The binding signal (ETV2) was 1.09 fold enrichment (6-mer frequency, TF over GST control), the binding signal (ELF3) was 1.01 fold enrichment (6-mer frequency, TF over GST control) and the binding signal (CRX) was 1.71 fold enrichment (6-mer frequency, TF over GST control). The binding signal (ETV1) was 1.15 fold enrichment (6-mer frequency, TF over GST control).
